Most compounds without a hit are left out; they make up all but 5.2% or so of the library.
Sfp PPTase inh = blocks B. subtilis Sfp PPTase activity; Potency, µM, inactives show largest response in the series, negative = inhibition, actives largely listed as inhibitors; actives 3.5% (n = 310,000); AID 1490; Q9F4F7; Biochemical Sfp PPTase activity, qHTS;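 further: the enzyme is Sfp with the accession as filed and its product quenches rhodamine fluorescence; potency means the concentration at half of the fitted maximal effect; 0% = enzyme reaction without inhibitor and -100% = no enzyme wells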
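Step 1, compound plus 15 nM Sfp-PPTase, 15 min, room temperature. Step 2, add rhodamine-CoA (5 uM) and BHQ-2-YbbR (12.5 uM). Step 3, read 525/598 nm fluorescence at 0 and 30 min.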
Coupling enz = counter-screen for Giardia aldolase inhibitors: coupling enzyme system; coupling enzyme system counterscreen, AmpLite Red fluorescence; activity change, negative = inhibition, % at 58.2 µM, hits read low; actives 0.67% (n = 290,000); in the data active means activity change below about -30%
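Coupling enzymes only (glyceraldehyde-3-phosphate) + compound, at 57.5 uM final, 10 min RT; add substrate/coupling/AmpLite Red mix, 20 min RT; fluorescence ex 525/em 598 nm. Actives flag coupling-system interference.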
Tau fluor cs = counter-screen for tau fibril formation inhibitors; AID 1463; actives 0.93% (n = 280,000); Potency, µM (titrated, usually from 57.7 µM), for inactives: at the highest dose activity change, negative = decrease; tau K18 P301L Alexa594 fluorescence, heparin fibrillization; further: potency means the concentration at half of the fitted maximal effect; nearly all actives have a fitted effect of over 55% in size
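Human K18 P301L tau (15 uM unlabeled plus 0.24 uM Alexa 594-labeled, final) in 100 mM sodium acetate pH 7 was mixed with compound and 20 uM heparin and incubated 6 hr at 37 C.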
Tau ThT inhib = tau fibrillization inhibition (ThT binding). actives 2.1% (n = 270,000). recombinant tau K18 P301L, heparin-induced fibrillization, ThT fluorescence. P10636. Potency, µM (series often up to 57.4 µM), inactives show at the highest dose activity, negative = inhibition, usual class: inhibitors. AID 1460; further: potency means the concentration at half of the fitted maximal effect; nearly all actives have a fitted effect of over 55% in size
Target sequence (P10636 561-689 P618L limits assumed): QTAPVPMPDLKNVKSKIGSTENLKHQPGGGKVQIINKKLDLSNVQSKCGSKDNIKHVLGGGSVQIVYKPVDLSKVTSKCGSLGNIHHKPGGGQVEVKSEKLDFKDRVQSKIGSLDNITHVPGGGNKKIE
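Using a mix of unlabeled (15 uM) and Alexa 594-labeled (0.24 uM) tau K18 P301L, heparin-triggered fibrillization over 6 hr at 37 C was scored by ThT fluorescence.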
Tau FP inhib = inhibitors of human tau fibril formation | P10636 | K18 P301L tau heparin fibrillization, Alexa594 FP, 6 h | Potency, µM (doses to about 57.7 µM), for inactives: top-dose activity, negative = inhibition, usual class: inhibitors | actives 0.39% (n = 280,000) | AID 1468; further: potency means the concentration at half of the fitted maximal effect; nearly all actives have a fitted effect of over 55% in size
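K18 P301L tau (15 uM unlabeled/0.24 uM Alexa 594-labeled, final) + compound + heparin 20 uM final; 100 mM NaOAc pH 7; 6 hr 37 C; ThT 30 uM final added, 1 hr RT; FP ex 555/em 632 nm.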
Starred values were filed as active, the others as inactive; ? = inconclusive; nt = not tested or not shown; ! = not active in a repeat; [ ] = another dose, or the depositor's remark. Unless noted, the call rests on the fitted dose curve; in most records, active means well fitted curve in the direction sought with a large enough effect; inconclusive means small, poorly fitted or top-dose-only effect, or another doubt; inactive means no such curve, though single readings can be large; an effect the other way counts as inactive or inconclusive. Unless noted, on the % scale 0 is the no-effect control and ±100 the full control effect.

SMILES	Sfp PPTase inh	Coupling enz	Tau fluor cs	Tau ThT inhib	Tau FP inhib
COc1ccc(-c2nc(CN3CCN(Cc4ccccc4)CC3)c(C)o2)cc1	6%	2	nt	nt	nt
COc1ccc(C2=Nn3c(nnc3-c3ccccc3O)SC2)cc1OC	45µM*	5	nt	nt	nt
Cc1cc(N(C)C)ccc1N=Nc1ccc2ncccc2c1	45µM*	-2	?	0.5µM*	11%
CCCCCCCCCCCCC/C=C/[C@@H](O)[C@@H](N)CO	79µM*!	4	-11%	?	6%
O=C(N/N=C/c1ccc(-c2ccccc2[N+](=O)[O-])o1)c1cccnc1	-6%	-12	-24%	7.1µM*	?
CN(C)/C=C/c1c([N+](=O)[O-])c2ccc(O)cc2n1-c1ccccc1	2.5µM*	-4	16µM*[quencher]	13µM*	?
O=C1COc2ccc(C(=O)NC3CC3)cc2N1	18%	2	-7%	-5%	3%
CCCOc1ccc(C2C(=O)N(C3CCCCCC3)CC(=O)N2C(C)C)cc1OC (centres undefined)	nt	nt	-3%	2%	6%
CC(C)=NOC[C@@H](O)COCc1ccco1	2%	2	-1%[11.6 µM]	-7%[11.5 µM]	-5%[11.6 µM]
CCN(CCn1cccn1)C(=O)c1cc(COc2cc(C)ccc2C)on1	2%	nt	nt	nt	nt
CCCCOn1c(C)c(C(C)=O)c2c3no[n+]([O-])c3ccc21	25%	7	-8%	-7%	4%
CC1=C(C(=O)OCc2ccccc2)C(c2ccc([N+](=O)[O-])cc2)NC(=O)N1CCCCCC(=O)O (centres undefined)	45µM*!	3	-11%	-18%	4%
CSc1ccc(CCNC(=O)c2cc3cc(S(=O)(=O)N4CCCCC4)ccc3n2C)cc1	nt	nt	-14%	0%	2%
O=C(c1cccn1-c1nnc(N2CCCCC2)s1)N1CCN(c2ccccc2)CC1	nt	nt	-12%	-16%	4%
O=C1CSC(c2ccccc2[N+](=O)[O-])N1c1ccc(O)cc1 (centres undefined)	50µM*	8	-4%	-4%	3%
O=c1c2sc3ccccc3c2n(Cc2cccc(F)c2)c(=O)n1Cc1ccccc1	nt	nt	-22%	-2%	?
O=S(=O)(NCc1ccco1)c1ccc(S(=O)(=O)N2CCCC2)cc1	3.2µM*	-4	9%	6%	7%
Cc1cccc(C)c1NC(=O)CN1CCCCCC1	14%	nt	nt	nt	nt
COC(=O)c1ccc(NC(=O)CC2Nc3cc(C)c(C)cc3NC2=O)cc1 (centres undefined)	nt	nt	?	?	3%
COc1ccc(-c2cc(C(C)=O)c(C)n2CCC(=O)Nc2cc(Cl)ccc2C)cc1	nt	nt	-19%	-7%	1%
Cc1cc2nc(-c3ccc(NC(=O)c4ccccc4F)cc3)oc2cc1C	nt	nt	0%	?	-11%
O=[N+]([O-])c1ccc(-c2nc(-c3cccs3)c(-c3cccs3)[nH]2)cc1	4%	-4	7.9µM*[quencher]	5.6µM*	?
CC(=O)N1CCN(c2ccc(Nc3ncnc4c3oc3ccccc34)cc2)CC1	-5%	-6	?	4.5µM*	3%
Cc1ccc(-n2c(C)cc(/C([O-])=C(/C(=S)Nc3ccc(F)c(Cl)c3)[n+]3ccccc3)c2C)cc1	56µM*	-11	-26%	?	-1%
Cc1ccc(CN2C(=O)C3(SCC(=O)N3c3ccc(C)c(C)c3)c3ccccc32)cc1 (centres undefined)	nt	nt	-27%	?	-1%
SMILES	Sfp PPTase inh	Coupling enz	Tau fluor cs	Tau ThT inhib	Tau FP inhib
COc1ccc(Nc2cc(C(=O)NCCCN3CCN(C)CC3)c3ccccc3n2)cc1OC	-20%	4	?	?	9%
O=C(CC(C(=O)O)P(=O)(c1ccccc1)c1ccccc1)c1ccc(Br)cc1 (centres undefined)	-13%	7	-4%	-6%	3%
CC(=O)OC1CC(OC(C)=O)[C@]2(C)C(CC(O)[C@]3(C)C2CC[C@@]2(C)C(c4ccoc4)OC(=O)C4O[C@]432)C1(C)C (some centres undefined)	-7%	-3	-17%	-20%	3%
CC1=NN(c2nc(-c3ccc(C)cc3)cs2)C(=O)C1N=Nc1ccccc1O (centres undefined)	?	1	?	2µM*	11%
CCOC(=O)c1nc(Nc2ccc(Nc3ccccc3)cc2)c2ccccc2n1	9%	-3	7.1µM*[quencher]	5µM*	5%
COc1ccc(OC)c(C2CC(=O)N3CN(c4ccccc4)CSC3=C2C#N)c1 (centres undefined)	4.5µM*	-18	?	28µM*	16µM*
Oc1c(C2=NCCNC(C(F)(F)F)=C2)ccc2ccccc12	-23%	-11	?	6.3µM*	?
Cc1ccc(NC(=O)CCN2CCN(C/C=C/c3ccccc3)CC2)cc1	12%	0	-14%	-5%	-6%
CCOc1cc(CNc2ccc(O)cc2)cc(Br)c1OCc1ccccc1F	18µM*	-56*	13µM*[quencher]	25µM*	?
Nc1nonc1-c1nc2ccccc2n1CC(=O)N/N=C/c1ccc(-c2cccc(C(=O)O)c2)o1	1µM*	3	-10%	?	-11%
Cc1ccc(Cn2c(C(=O)O)c(CNCc3cccs3)c3ccc(C)cc32)cc1	nt	nt	-9%	-6%	0%
O=C(CN1CCC(n2nnc3cc(F)ccc32)CC1)NCc1ccco1	56µM*	-28	-16%	-12%	-8%
Cc1cc(Nc2ccccc2Cl)nc(-c2ccccc2O)n1	6%	-2	nt	nt	nt
O=C(Nc1ccc(Cl)cc1)Nc1ccccc1Sc1ncc([N+](=O)[O-])s1	50µM*	-1	?	nt	?
CCc1nn(C(C)C(=O)NC(C)CCc2ccco2)c(=O)c2cc3occc3n12 (centres undefined)	79µM*	4	-3%	-13%	-7%
Cc1cccc(Cn2c(=O)n(-c3ccccc3C)c(=O)c3c2c2cc(C)ccc2n3C)c1	nt	nt	-2%	0%	3%
COCCCn1c(-c2ccco2)nc2ccccc2c1=O	17%	0	-2%	-9%	7%
COc1ccc(Nc2nc(-c3ccccc3)nc3ccccc23)c(OC)c1	5%	-3	25µM*[quencher]	?	8%
CC(=O)Nc1cccc(-c2nc3ccccc3[nH]2)c1	-3%	-13	4%	-2%	-1%
COC(=O)c1ccc(C(NC(=O)OCc2ccccc2)/C(=C/[C@@H](C)C(=O)NCc2ccncc2)c2cccnc2)cc1 (some centres undefined)	14%	1	-11%	-7%	-10%
CC(=O)/C=N/Nc1ccccc1	6%	-1	1%	1%	-4%
COc1cc(NC(=O)c2cc3c(s2)-c2ccccc2OC3)cc(OC)c1OC	nt	nt	6.3µM*[quencher]	?	9%
